Where “and” joins values, the source holds several entries; their conditions need not be identical. Equal entries are not always repeated. Records with an inconclusive call do not appear. Some structures have more than one record in an assay (separate samples or runs), and their calls can disagree. Calls of active or inactive are those of the source. The call rests on the fitted dose curve; in most records, active means well fitted curve in the direction sought with a large enough effect; inconclusive means small, poorly fitted or top-dose-only effect, or another doubt; inactive means no such curve, though single readings can be large; an effect the other way counts as inactive or inconclusive.

Assay [1] has as its target ATP-dependent 6-phosphofructokinase (Trypanosoma brucei brucei) (UniProt O15648). Put plainly: qHTS Assay to Find Inhibitors of T. brucei phosphofructokinase: hit validation (AID 492961).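 Further: luminescence reports ADP formed as PFK phosphorylates fructose-6-phosphate with ATP; on the % scale 0 is the no-effect control and ±100 the full control effect.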 The essentials:
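Percent activity derived from corrected luminescence, normalized between 0x and 1x enzyme controls, then fitted to concentration-response curves. Conditions: 1.25 nM PFK, 0.1 mM ATP, 0.5 mM F6P, 45 min RT.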
On the technique in general: In qHTS, concentration-response curves come from the screen itself.

In assay [2] the target is Luciferin 4-monooxygenase (Photinus pyralis) (UniProt P08659). The assay can be described thus: Biochemical firefly luciferase enzyme assay for NPC (AID 624030).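 Further: purified P. pyralis luciferase at 10 nM with luciferin and ATP substrate; 0% = DMSO and -100% = full luciferase inhibition by PTC124 control; nearly all actives have a fitted effect of over 70% in size.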 The essentials: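 Counter-screen for direct inhibition of the luciferase enzyme by approved-drug library compounds, run at 10 nM enzyme in 50 mM Tris acetate (final). Luminescence was read within 5 min of enzyme-buffer addition and normalized to PTC124 versus DMSO (0%).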
Chain of Luciferin 4-monooxygenase (Photinus pyralis) (P08659 whole entry, looked up): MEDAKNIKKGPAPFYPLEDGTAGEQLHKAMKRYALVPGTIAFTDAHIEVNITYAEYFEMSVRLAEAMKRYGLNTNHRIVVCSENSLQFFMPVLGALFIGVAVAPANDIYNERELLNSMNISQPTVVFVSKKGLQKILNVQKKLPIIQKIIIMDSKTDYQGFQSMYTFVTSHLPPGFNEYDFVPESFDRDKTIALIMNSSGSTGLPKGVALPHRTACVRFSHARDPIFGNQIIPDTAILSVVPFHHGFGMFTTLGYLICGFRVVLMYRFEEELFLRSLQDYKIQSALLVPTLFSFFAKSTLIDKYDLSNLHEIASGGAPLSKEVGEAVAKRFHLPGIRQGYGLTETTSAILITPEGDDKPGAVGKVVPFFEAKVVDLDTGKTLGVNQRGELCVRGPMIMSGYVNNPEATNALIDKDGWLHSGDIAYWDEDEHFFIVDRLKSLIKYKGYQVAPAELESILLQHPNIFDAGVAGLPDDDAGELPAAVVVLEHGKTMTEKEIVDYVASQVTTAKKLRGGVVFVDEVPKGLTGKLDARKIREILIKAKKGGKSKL

Assay [3] is described as follows: qHTS profiling for inhibitors of Plasmodium falciparum proliferation (AID 504749). Further: potency means the concentration at half of the fitted maximal effect.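 On activity, negative = inhibition: 0% = DMSO vehicle and full inhibition = artemisinin control.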 On all read-outs here: nearly all actives have a fitted effect of over 60% in size. The conditions noted are these: P. falciparum in erythrocytes, SYBR Green DNA, 72 h; for activity, negative = inhibition: at 28.7 µM (top of the series). The essentials: (§1)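 Fluorescence of SYBR Green-bound parasite DNA, read at 485/535 nm, served as the growth measure. Infected erythrocytes were cultured with compound 72 h; artemisinin (0.29 uM) and DMSO wells defined the normalization range.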

The next assay has as its system CP185. The assay is described as above. To be noted: P. falciparum in erythrocytes, SYBR Green DNA, 72 h; series mostly up to 28.7 µM. The essentials:
as §1

The test system of a further assay is CP192. Described as above. To be noted: P. falciparum in erythrocytes, SYBR Green DNA, 72 h; series mostly up to 28.7 µM. The essentials: as §1
For another assay, the system named is CP211. The assay is described as above. The conditions noted are these: P. falciparum in erythrocytes, SYBR Green DNA, 72 h; series mostly up to 28.7 µM. In outline:
as §1

The next assay relates to CP238. Described as above. To be noted: P. falciparum in erythrocytes, SYBR Green DNA, 72 h; series mostly up to 28.7 µM. The essentials:
as §1

For another assay, the system named is CP252. The assay is described as above. The conditions noted are these: P. falciparum in erythrocytes, SYBR Green DNA, 72 h; series mostly up to 28.7 µM. In outline: as §1
The next assay has as its system CP262. The description is as above. To be noted: P. falciparum in erythrocytes, SYBR Green DNA, 72 h; series mostly up to 28.7 µM. In outline:
as §1

For the next assay, the system named is CP265. Described as above. To be noted: P. falciparum in erythrocytes, SYBR Green DNA, 72 h; series mostly up to 28.7 µM. In outline:
as §1

For the next assay, the system named is CP269. The description is as above. The conditions noted are these: P. falciparum in erythrocytes, SYBR Green DNA, 72 h; series mostly up to 28.7 µM. In outline: as §1
For the next assay, the system named is CP286. The assay is described as above. The conditions noted are these: P. falciparum in erythrocytes, SYBR Green DNA, 72 h; series mostly up to 28.7 µM. In outline:
as §1

The next assay concerns CP315. The assay is described as above. The conditions noted are these: P. falciparum in erythrocytes, SYBR Green DNA, 72 h; series mostly up to 28.7 µM. The essentials:
as §1

The test system of a further assay is CP329. The assay is described as above. The conditions noted are these: P. falciparum in erythrocytes, SYBR Green DNA, 72 h; series mostly up to 28.7 µM. The essentials:
as §1

A further assay concerns DFO2036. Described as above. To be noted: P. falciparum in erythrocytes, SYBR Green DNA, 72 h; series mostly up to 28.7 µM. The essentials:
as §1

Another assay has as its system Dd2. The assay is described as above. The conditions noted are these: P. falciparum in erythrocytes, SYBR Green DNA, 72 h; series mostly up to 28.7 µM. In outline:
as §1

A further assay has as its system ECU. The description is as above. The conditions noted are these: P. falciparum in erythrocytes, SYBR Green DNA, 72 h; series mostly up to 28.7 µM. The essentials: as §1
Another assay concerns FAB9. The assay is described as above. To be noted: P. falciparum in erythrocytes, SYBR Green DNA, 72 h; series mostly up to 28.7 µM. In outline: as §1
In the next assay the test system is JCK. The description is as above. To be noted: P. falciparum in erythrocytes, SYBR Green DNA, 72 h; series mostly up to 28.7 µM. The essentials:
as §1

A further assay concerns N140. The description is as above. The conditions noted are these: P. falciparum in erythrocytes, SYBR Green DNA, 72 h; series mostly up to 28.7 µM. In outline:
as §1

Chain of ATP-dependent 6-phosphofructokinase (Trypanosoma brucei brucei) (O15648 whole entry, looked up): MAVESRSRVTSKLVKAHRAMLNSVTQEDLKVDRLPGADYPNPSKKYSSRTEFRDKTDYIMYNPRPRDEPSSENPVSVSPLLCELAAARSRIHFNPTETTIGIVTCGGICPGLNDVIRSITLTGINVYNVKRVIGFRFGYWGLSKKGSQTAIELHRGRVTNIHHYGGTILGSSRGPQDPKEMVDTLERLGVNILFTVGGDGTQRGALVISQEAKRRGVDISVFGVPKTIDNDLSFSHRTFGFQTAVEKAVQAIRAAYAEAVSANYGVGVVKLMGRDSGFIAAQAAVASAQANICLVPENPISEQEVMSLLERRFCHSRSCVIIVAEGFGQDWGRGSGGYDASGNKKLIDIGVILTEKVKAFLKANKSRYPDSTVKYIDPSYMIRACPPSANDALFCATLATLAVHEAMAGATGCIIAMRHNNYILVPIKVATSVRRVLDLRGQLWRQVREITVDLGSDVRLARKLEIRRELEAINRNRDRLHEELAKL

Take `CCCCCOC(=O)Nc1nc(=O)n(C2O[C@H](C)[C@@H](O)[C@@H]2O)cc1F` (stereo partly specified): the Potency result (in [1]; in [2]; in the assay with CP185; in the assay on CP192; with CP211; in the assay with CP238) was “inactive” each time. Besides, the Potency entry in the assay with CP252, in the assay with CP262, in the assay on CP265, in the assay on CP269, in the assay with CP286 and in the assay on CP315 was “inactive” in each case. Besides, the Potency result with CP329, in the assay on DFO2036, with Dd2, in the assay with ECU, in the assay on FAB9 and with JCK was “inactive” throughout. In addition, in the assay on N140, the Potency entry is “inactive”. The activity, negative = inhibition in assay [3] (parasite line A) was -10.4% (inactive); in assay [3] (parasite line B), 12.5% (inactive).

In the case of `OC[C@@H](O)C(O[C@@H]1O[C@@H](CO)[C@H](O)[C@H](O)[C@H]1O)[C@H](O)[C@@H](O)CO` (stereo partly specified), the Potency result (in assay [1]; in assay [2]; in the assay on CP185; in the assay on CP192; in the assay on CP211; in the assay on CP238) was “inactive” throughout. Besides, the Potency result in the assay on CP252, in the assay with CP262, in the assay with CP265, with CP269, with CP286 and in the assay on CP315 was “inactive” each time. Moreover, the Potency result in the assay on CP329, in the assay on DFO2036, in the assay with Dd2, in the assay with ECU, with FAB9 and with JCK was “inactive” each time. Moreover, in the assay with N140, the Potency entry is “inactive”. Besides, the activity, negative = inhibition was 12% (inactive) in assay [3] (parasite line A) and 4.36% (inactive) in [3] (parasite line B).

`CC(=O)N1CC(O)CC1C(=O)O` (stereo unspecified): the Potency entry (in assay [1]; in [2]; in the assay with CP185; in the assay on CP192; in the assay with CP211; in the assay with CP238) was “inactive” in each case. Also, the Potency entry in the assay on CP252, in the assay with CP262, in the assay on CP265, in the assay on CP269, in the assay with CP286 and in the assay with CP315 was “inactive” each time. The Potency entry in the assay on CP329, in the assay with DFO2036, in the assay with Dd2, in the assay with ECU, in the assay on FAB9 and with JCK was “inactive” in each case. For the same compound, the Potency result in the assay with N140 is “inactive”. Besides, the activity, negative = inhibition in assay [3] (parasite line A) was -10.1% (inactive); in assay [3] (parasite line B), -6.82% (inactive).

As to `CNC1=CN(O)C(c2ccccc2)=c2cc(Cl)ccc2=N1`, the Potency entry (in assay [1]; in assay [2]; in the assay with CP238; in the assay with CP262; in the assay with Dd2; with JCK) was “inactive” each time. Moreover, the Potency in assay [3] (parasite line A) was 3.55 µM (active); in assay [3] (parasite line B), 2.24 µM (active) and 11.2 µM (active); in the assay on CP192, 4.26 µM (active); with CP211, 4.26 µM (active); in the assay with CP252, 8.91 µM (active); in the assay with CP265, 6.31 µM (active). In addition, the Potency was 3.79 µM (active) with CP269; 4.47 µM (active) in the assay on CP286; 1.9 µM (active) with CP315; 3.79 µM (active) and inactive with CP329; 3.16 µM (active) in the assay on DFO2036; 2.51 µM (active) in the assay on FAB9.

In the case of `C[C@@H]1CCN(C(=O)[C@H](CCCNC(=N)N)NS(=O)(=O)c2cccc3c2NC[C@H](C)C3)[C@@H](C(=O)O)C1`, the Potency entry (in assay [1]; in [2]; in the assay on CP185; with CP192; with CP211; in the assay on CP238) was “inactive” throughout. Also, the Potency entry in the assay with CP252, with CP262, in the assay on CP265, with CP269, in the assay on CP286 and with CP329 was “inactive” throughout. Moreover, the Potency result in the assay with DFO2036, with Dd2, with ECU, with FAB9, with JCK and with N140 was “inactive” in each case. The activity, negative = inhibition in [3] (parasite line A) was 3.79% (inactive); in [3] (parasite line B), 10.6% (inactive).

These data come from PubChem BioAssay (NCATS).
